This is a sample that favours compounds with a hit; in the whole collection about 21% have one here.
Pf growth 96h – Primary qHTS for delayed death inhibitors of the malarial parasite plastid, 96 hour incubation | P. falciparum luciferase reporter growth, 96 h | Potency, µM (series often up to 28.7 µM), for the others: at the top dose activity change, negative = inhibition, hits mostly inhibitors | hit rate 6.9% among 320,000 | AID 504834, 2011; further: potency means the concentration at half of the fitted maximal effect; on the % scale 0 is the no-effect control and ±100 the full control effect
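P. falciparum expressing integrated firefly luciferase, in erythrocytes at 2% hematocrit, 0.05% parasitemia, incubated with compounds 96 h at 37 C, 5% CO2. Growth inhibition read as loss of luminescence; two-generation exposure targets delayed-death apicoplast inhibitors.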
Shiga toxin inh – A qHTS for Small Molecule Inhibitors of Shiga Toxin | inhibition, % at 38.7 µM | AID 2315, 2010 | Vero cells, Shiga toxin protein synthesis inhibition reporter | hit rate 9.2% among 290,000; in the data active means inhibition mostly above about 28%, no sharp cut-off; inactive means mostly below about 43%; further: 0% is about no effect
NS1 inh – qHTS Assay for Inhibitors of Influenza NS1 Protein Function; hit rate 0.4% among 270,000; AID 2326, 2010; Potency, µM (highest dose often 46.1 µM), for the others: at the top dose activity, positive = more growth; calls by dose curve; further: potency means the concentration at half of the fitted maximal effect; actives are rising curves; nearly all actives have a fitted effect of over 50% in size
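In this qHTS, NS1 from influenza A is expressed in budding yeast, where it slows growth. Cells are switched from glucose to 2% galactose medium (pH 6.0, -URA), treated with compound, and growth recovery is read at OD600.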
SARS PLpro yeast – qHTS of Yeast-based Assay for SARS-CoV PLP; AID 485353, 2010; hit rate 0.19% among 330,000; S. cerevisiae expressing SARS-CoV PLpro, growth rescue; Potency, µM (series often up to 32.9 µM), without a hit: at the highest dose activity, positive = growth rescue, usual class: activators; calls by dose curve; further: potency means the concentration at half of the fitted maximal effect; 0% is about no effect; nearly all actives have a fitted effect of over 55% in size
Cycloheximide cs – Cycloheximide Counterscreen for Small Molecule Inhibitors of Shiga Toxin; cell reporter, cycloheximide protein synthesis inhibition counterscreen; max response, %; hit rate 12% among 300,000; AID 2314, 2010; in the data active means max response mostly above about 13%, no sharp cut-off; inactive means mostly below about 14%; further: read at 38.3 µM for the half of the compounds with a filed dose; 0% is about no effect
Pf growth 48h – Primary qHTS for delayed death inhibitors of the malarial parasite plastid, 48 hour incubation | hit rate 5.9% among 310,000 | Potency, µM (doses to about 28.7 µM), for the others: at the highest dose activity change, negative = inhibition, actives largely listed as inhibitors | AID 504832, 2011 | P. falciparum luciferase growth in erythrocytes, 48 h; further: potency means the concentration at half of the fitted maximal effect; on the % scale 0 is the no-effect control and ±100 the full control effect
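Growth was read as firefly luciferase luminescence after a 48 h, 37 C, 5% CO2 exposure of compounds to reporter-bearing P. falciparum cultures (0.1% parasitemia, 2% hematocrit final) in Albumax-supplemented RPMI 1640.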
Active calls of the source: *. Unless noted, the call rests on the fitted dose curve; in most records, active means well fitted inhibition curve with a large enough effect; inconclusive means small, poorly fitted or top-dose-only effect, or another doubt; inactive means no such curve, though single readings can be large or run the other way.

What do the screens show for `CCOc1ccc(NC(=O)CN2C(=O)C3CC=CCC3C2=O)cc1` (stereo not given)?
Pf growth 96h: 0%; Shiga toxin inh: 62; NS1 inh: 4%; SARS PLpro yeast: -2%; Cycloheximide cs: 27*; Pf growth 48h: 46%

How did O=C(CSc1nnc(CNC(=O)c2ccco2)o1)Nc1ccc(Cl)cc1 do in these assays?
Pf growth 96h: 10µM*; Shiga toxin inh: -6; NS1 inh: 1%; SARS PLpro yeast: -6%; Cycloheximide cs: -4; Pf growth 48h: 21%

How did CCCC(C)NC(=O)c1ccc(OCc2ccc(Cl)cc2)c(OC)c1 (stereo not given) do in these assays?
Pf growth 96h: inconclusive; Shiga toxin inh: 17; NS1 inh: -1%; SARS PLpro yeast: inconclusive; Cycloheximide cs: 11; Pf growth 48h: -22%

Results for COc1ccc(-c2nc(C#N)c(NCc3ccc(F)cc3)o2)cc1OC ?
Shiga toxin inh: 45; NS1 inh: -17%; SARS PLpro yeast: 4%; Cycloheximide cs: 24*; Pf growth 48h: inconclusive

Results for O=C(CCCCCN1C(=O)c2cccc3cccc(c23)C1=O)NO ?
Shiga toxin inh: 49; Cycloheximide cs: 11

What do the screens show for `O=C(CCl)Nc1ccccc1C(=O)Nc1ccc2c(c1)OCO2`?
Pf growth 96h: -35%; Shiga toxin inh: 41*; NS1 inh: -5%; SARS PLpro yeast: -3%; Cycloheximide cs: 57*; Pf growth 48h: 119%

How did COC(=O)C1=C(C(=O)OC)C2C(C)=CC(C)=CN2C(C(=O)OC)=C1C(=O)OC (stereo not given) do in these assays?
Pf growth 96h: inconclusive; Shiga toxin inh: -3; NS1 inh: 7%; SARS PLpro yeast: 5%; Cycloheximide cs: -2; Pf growth 48h: -25%

What do the screens show for `O=C(Nc1ccccc1)N1CCN(c2ccc(F)cc2)CC1`?
Pf growth 96h: inconclusive; Shiga toxin inh: 21; NS1 inh: 0%; SARS PLpro yeast: -41%; Cycloheximide cs: 24; Pf growth 48h: 13µM*

What do the screens show for `COc1ccc(OC)c(S(=O)(=O)N(C)CC(=O)Nc2ccccc2OC)c1`?
Pf growth 96h: 151%; Shiga toxin inh: -6; NS1 inh: -4%; Cycloheximide cs: 1; Pf growth 48h: -29%

Results for CCn1c(SCC(=O)O)nnc1-c1cccnc1 ?
Pf growth 96h: 21%; Shiga toxin inh: -11; NS1 inh: -1%; SARS PLpro yeast: 0%; Cycloheximide cs: -1; Pf growth 48h: 14%

How did CCN(CC(=O)Nc1ccc(S(=O)(=O)N2CCCC2)cc1)CC(=O)Nc1ccccc1C(F)(F)F do in these assays?
SARS PLpro yeast: 3%

How did O=C(COc1ccc(-n2cnnn2)cc1)Nc1ccc(F)c(F)c1 do in these assays?
SARS PLpro yeast: 0%

How did CCOc1ccc(/C=N/NC(=O)c2ccc(F)cc2)cc1CN1CC2CC(C1)c1cccc(=O)n1C2 (stereo not given) do in these assays?
Pf growth 96h: 18%; SARS PLpro yeast: 1%; Pf growth 48h: 5.2µM*

Results for O=C(CCN1C(=O)S/C(=C\c2ccccc2)C1=O)NCCCn1ccnc1 ?
Pf growth 96h: -12%; Shiga toxin inh: -4; NS1 inh: -10%; SARS PLpro yeast: 27%; Cycloheximide cs: 17; Pf growth 48h: -7%

What do the screens show for `COc1ccccc1C(=O)Nc1ccc(N2CCCCC2)cc1`?
Pf growth 96h: 109%; Shiga toxin inh: 65*; NS1 inh: -59%; SARS PLpro yeast: -3%; Cycloheximide cs: 45*

How did Cc1sc(NC(=O)C2CSC3(C)CCC(=O)N23)nc1-c1ccccc1 (stereo not given) do in these assays?
Pf growth 96h: inconclusive; SARS PLpro yeast: 6%; Pf growth 48h: inconclusive

Results for O=C(CSc1n[nH]c(-c2ccccc2F)n1)Nc1cc(F)ccc1F ?
Pf growth 96h: inconclusive; SARS PLpro yeast: 6%; Pf growth 48h: 20%

Results for O=C(O)Cn1cc(/C=N/Nc2ccc([N+](=O)[O-])cn2)c2ccccc21 ?
Pf growth 96h: 30%; Shiga toxin inh: 35*; NS1 inh: -2%; SARS PLpro yeast: 0%; Cycloheximide cs: 28*; Pf growth 48h: 18%

How did Cc1ccccc1[C@]1(C)ON(c2ccccc2C(F)(F)F)C1=O do in these assays?
Pf growth 96h: 1.3µM*; SARS PLpro yeast: 2%; Pf growth 48h: 1.9µM*

How did CCOC(=O)c1ccc(N2C(=O)CC(SCC(N)C(=O)OCC)C2=O)cc1 (stereo not given) do in these assays?
Pf growth 96h: 90%; Shiga toxin inh: 20; NS1 inh: -15%; SARS PLpro yeast: -16%; Cycloheximide cs: 11; Pf growth 48h: 10µM*

Results for NNC(=O)COc1ccc2oc3c(c2c1)CCCC3 ?
Pf growth 96h: -18%; Shiga toxin inh: -3; NS1 inh: 25%; SARS PLpro yeast: -12%; Cycloheximide cs: 1; Pf growth 48h: 10%

Results for Cc1ccnc(SCc2ccc(C(=O)O)cc2)n1 ?
Pf growth 96h: -5%; Shiga toxin inh: -9; NS1 inh: -25%; SARS PLpro yeast: -1%; Cycloheximide cs: -2; Pf growth 48h: 19%

What do the screens show for `CCOC(=O)c1nc2ccccc2c(=O)[nH]1`?
Pf growth 96h: 45%; Shiga toxin inh: 54*; NS1 inh: -3%; SARS PLpro yeast: -4%; Cycloheximide cs: 37*; Pf growth 48h: 51%

What do the screens show for `CSc1ccccc1NC(=O)COc1ccc(Cl)cc1Cl`?
Pf growth 96h: inconclusive; Shiga toxin inh: 43*; NS1 inh: -7%; SARS PLpro yeast: 5%; Cycloheximide cs: 17*; Pf growth 48h: 10%

What do the screens show for `CCOc1ccc(/C=C2\CCC(C3CCCC3)C2=O)cc1OC` (stereo not given)?
Pf growth 96h: inconclusive; Shiga toxin inh: 30; NS1 inh: 1%; SARS PLpro yeast: 0%; Cycloheximide cs: 8; Pf growth 48h: -4%

Results for O=C(CN1CCc2cc3c(cc2C1)OCCCO3)Nc1cccc(Br)c1 ?
Pf growth 96h: inconclusive; Shiga toxin inh: 4; NS1 inh: -6%; SARS PLpro yeast: -4%; Cycloheximide cs: 7; Pf growth 48h: 11%

How did CCN(CC)C(=O)CSc1nc(-c2ccccc2)cc(=O)[nH]1 do in these assays?
Pf growth 96h: 13%; Shiga toxin inh: 28; NS1 inh: 4%; SARS PLpro yeast: 1%; Cycloheximide cs: 1; Pf growth 48h: 27%

Results for Cc1ccc(NC(=O)CN(C)CC(=O)Nc2ccc(N3CCOCC3)cc2)cc1F ?
Pf growth 96h: -7%; Shiga toxin inh: 19; NS1 inh: 5%; SARS PLpro yeast: 1%; Cycloheximide cs: 7; Pf growth 48h: 7%

How did C=CCc1cccc2cc(C(=O)NCCOC)c(=O)oc12 do in these assays?
Pf growth 96h: inconclusive; Shiga toxin inh: 51; NS1 inh: -3%; SARS PLpro yeast: -2%; Cycloheximide cs: 0; Pf growth 48h: 0%
